# Laboratory results taken from PubChem BioAssay (NCATS).
# Activity calls are given as the source filed them. The call rests on the fitted dose curve; in most records, active means well fitted curve in the direction sought with a large enough effect; inconclusive means small, poorly fitted or top-dose-only effect, or another doubt; inactive means no such curve, though single readings can be large or run the other way.
# Assay: Cellular Toxicity (caspase-3) MRC-5 (AID 659);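 further: cells exposed to compound for 16 h at 37 °C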
# Settings: MRC-5 cells, luminescence, normalized: DMSO 0%, 10 µM staurosporine 100%; series mostly up to 91.7 µM; caspase-3 activation: at the top concentration
# From the text: NIH Chemical Genomics Center [NCGC]
# NIH Molecular Libraries Screening Centers Network [MLSCN]
# National Institutes of Environmental Health Sciences [NIEHS]
# National Toxicology Program [NTP]
# We have developed a 1536-well cell-based assay for quantitative high throughput screening (qHTS) against a number of cell lines to determine in vitro caspase 3/7 activity of small molecules. This particular assay uses the MRC-5 cell line which is derived from human normal lung fibroblasts.
# NCGC Assay Protocol Summary:
# The Caspase-Glo 3/7 assay (Promega) is a homogeneous method to measure caspase-3 and caspase-7 activities in cultured cells. The quantitation of caspase 3/7 activity is based on the cleavage of a peptide-aminoluciferin substrate. After caspase cleaves the substrate the free aminoluciferin is liberated and serves as the substrate of luciferase, which generates the light. The luminescent signal is proportional to amount of caspase 3/7 activity present.
# Using the Caspase-Glo 3/7 assay, the amount of caspase 3/7 activity was measured in the MRC-5 line with complete culture medium following compound treatment for 16 hours. The assay was performed in opaque white 1536-well plates. In the screen, tamoxifen and staurosporine were used as positive controls. Library compounds were measured for their ability to cause the activation of caspase 3/7 in the cell line, as reflected by an increase in luminescence signal, in a concentration-dependent manner. Data were normalized to the controls for basal activity (DMSO only) and 100% stimulation (10 uM staurosporine). AC50 values were determined from concentration-response data modeled with the standard Hill equation.
# qHTS protocol for caspase 3/7 assay in MRC-5 cells
# [Step] [Parameter] [Value] [Description]
# 1. Reagent; 5 uL; 1500 MRC-5 cells/well
# 2. Time; 5 hr; 37 °C incubation
# 4. Controls; 23 nL; Tamoxifen 0.23 uM to 100 uM & staurosporine 1.4 pM to 100 uM
# 5. Time; 16 hr; 37 °C incubation
# 6. Reagent; 5 uL; Caspase-Glo 3/7 reagent
# 7. Time; 1 hr; Room Temperature
# 8. Detection; Luminescence; Viewlux plate reader
# Keywords: caspase 3/7, apoptosis, MRC-5 cell line, luminescence, NTPHTS, NTPHTS_NCGC, NIEHS, EPA, DSSTox, MLSMR, MLSCN, NIH Roadmap, qHTS, NCGC
row,Compound,caspase-3 activation
1,C=CCn1c(=O)n(CC=C)c(=O)n(CC=C)c1=O,-1.97% (inactive)
2,CCCCCCCCCCCCOCC1CO1 (stereo not given),2.2% (inactive)
3,Cc1ccc2nc(-c3ccc(N)cc3)sc2c1S(=O)(=O)O,-9% (inactive)
4,O=C(O)/C=C/C(=O)O,-0.113% (inactive)
5,Cc1ccc(C)c(O)c1,1.51% (inactive)
6,CCCC=O,-0.227% (inactive)
7,Nc1cc(S(=O)(=O)O)ccc1O,-0.232% (inactive)
8,Cc1cccc(C(=O)O)c1[N+](=O)[O-],0.192% (inactive)
9,ClC/C=C/CCl,-0.564% (inactive)
10,CC(C)=CCC/C(C)=C/C=O,-1.87% (inactive)
11,COC(=O)CC#N,4.1% (inactive)
12,O=[N+]([O-])c1ccc(CCO)cc1,-1.9% (inactive)
13,C(=C/c1ccccc1)/c1ccccc1,0.788% (inactive)
14,CCCCC(CC)CO (stereo not given),0.0385% (inactive)
15,O=C(O)c1cccc([N+](=O)[O-])c1,2% (inactive)
16,CCC(C)(C)OC,0.436% (inactive)
17,O=CNc1ccccc1,1.91% (inactive)
18,Cc1cc(C(=O)O)ccc1[N+](=O)[O-],0.0923% (inactive)
19,CCOc1ccc(NC(C)=O)cc1N,-0.511% (inactive)
20,CC(=O)Nc1ccc(N)cc1,-0.576% (inactive)

row,Compound,caspase-3 activation
1,Nc1nc(CC(=O)O)cs1,0.135% (inactive)
2,Nc1ccccc1[N+](=O)[O-],1.77% (inactive)
3,CC(=O)c1ccccc1[N+](=O)[O-],2.69% (inactive)
4,CCCCOCCOCCSC#N,-1.37% (inactive)
5,ICCc1ccccc1,-3.04% (inactive)
6,O=C(O)c1ccccc1C(=O)O,-3.91% (inactive)
7,Cc1ccc(CO)cc1,0.221% (inactive)
8,Oc1cccc(Nc2ccccc2)c1,-0.362% (inactive)
9,Fc1ccccc1,-0.0394% (inactive)
10,CC=C(Cl)Cl,0.95% (inactive)
11,CCC(C)=O,0.732% (inactive)
12,O=Cc1ccc(Cl)cc1,-2.83% (inactive)
13,CC=O,1.94% (inactive)
14,Cc1ccc(C)c([N+](=O)[O-])c1,0.805% (inactive)
15,O=C(O)CCSSCCC(=O)O,-1.2% (inactive)
16,N#CCc1ccccc1[N+](=O)[O-],9.29% (inactive)
17,Nc1cc(Cl)c([N+](=O)[O-])cc1O,4.45% (inactive)
18,Cc1cccc2ccccc12,1.26% (inactive)
19,FC(F)(F)c1ccccc1Cl,0.256% (inactive)
20,CC(=O)C1(C)CC2=C(CCCC2(C)C)CC1C (stereo not given),0.727% (inactive)
